Measured values taken from PubChem BioAssay (EPA / NIEHS).
The source made the active and inactive calls. Rule for the calls: active = hit-call score of the fitted dose curve at least 0.9, where 1 is the maximum; inactive = score below 0.9.

How the values were obtained:
Settings in all cases: primary human lung fibroblasts
[1] = read-out: Plasminogen activator inhibitor-1 (PAI1), SERPINE1 (gene 5054); assay: BSK_MyoF_PAI1: BioMAP Diversity Plus: MyoF Assay for Plasminogen activator inhibitor-1 (PAI1) Biomarker Activity (AID 2284256);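 for outcome: PAI-1 protein level measured by ELISA in fibroblast cultures; PAI-1 read 24 h after compound addition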
How it was run: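 Human lung fibroblasts (MyoF system) were exposed to test chemicals for 24 h, then PAI-1 was quantified by ELISA. Activity was fitted in the positive (signal-gain) direction relative to DMSO vehicle as baseline.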

[2] = read-out: Interleukin-8 (IL8), CXCL8 (gene 3576); assay: BSK_MyoF_IL8: BioMAP Diversity Plus: MyoF Assay for Interleukin-8 (IL8) Biomarker Activity (AID 2284261)
How it was run: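 IL-8 quantified by ELISA after 24 h compound exposure of primary human lung fibroblasts. SRB staining of parallel cultures flagged cytotoxicity; DMSO served as baseline.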

Decorin, DCN (gene 1634) = assay: BSK_MyoF_Decorin: BioMAP Diversity Plus: MyoF Assay for Decorin Biomarker Activity (AID 2284265)
How it was run: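 Decorin protein was quantified by ELISA 24 h after chemical addition to primary human lung fibroblasts and analysed as increase over DMSO. Cytotoxicity was tracked in parallel cultures by SRB total-protein staining read at 560 nm.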

[3] = BSK_MyoF_SRB: Viability Assessment in the BioMAP Diversity Plus: MyoF Assay (AID 2284267);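 note: total protein by SRB absorbance in parallel cultures as cytotoxicity measure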
How it was run: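 Read-out is SRB absorbance at 560 nm, reflecting total protein in parallel lung fibroblast cultures harvested 24 h after compound addition. Cells were TCA-fixed (10%) and stained with 0.1% SRB; activity is referenced to DMSO.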

[4] = read-out: Matrix Metallopeptidase 1 (MMP1), MMP1 (gene 4312); assay: BSK_MyoF_MMP1: BioMAP Diversity Plus: MyoF Assay for Matrix Metallopeptidase 1 (MMP1) Biomarker Activity (AID 2284268)
How it was run: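 Human lung fibroblasts (MyoF system) exposed to chemical for 24 h in 96-well format; MMP1 biomarker quantified by ELISA, with activity fitted in the positive direction relative to DMSO baseline.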

[5] = read-out: TIMP metallopeptidase inhibitor 1 (TIMP1), TIMP1 (gene 7076); assay: BSK_MyoF_TIMP1: BioMAP Diversity Plus: MyoF Assay for TIMP metallopeptidase inhibitor 1 (TIMP1) Biomarker Activity (AID 2284269)
How it was run: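 ELISA read-out of TIMP-1 from primary human lung fibroblast cultures 24 h after compound dosing; gain of signal relative to DMSO vehicle baseline defines activity.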

SMILES	AC50 [1]	outcome [2]	outcome (Decorin, DCN (gene 1634))	AC50 [3]	AC50 [4]	AC50 [5]	outcome [1]	outcome [3]	outcome [4]	outcome [5]	AC50 [2]	AC50 (Decorin, DCN (gene 1634))
CC(=O)C1(C)CC2=C(CCCC2(C)C)CC1C (stereo unspecified)	11.2 µM (active)	inactive	inactive	14.6 µM (active)	4.66 µM (active)	20 µM (active)						
IC(I)I		inactive	inactive				inactive	inactive	inactive	inactive		
C1=CC2C3C=CC(C3)C2C1 (stereo unspecified)		inactive	inactive				inactive	inactive	inactive	inactive		
CSCCC=O		inactive	inactive				inactive	inactive	inactive	inactive		
CCC(C)c1cc([N+](=O)[O-])cc([N+](=O)[O-])c1OC(=O)OC(C)C (stereo unspecified)	11.7 µM (active)			13.4 µM (active)	20 µM (active)	13.6 µM (active)					35.8 µM (active)	24.4 µM (active)
CS(=O)(=O)c1ccc(C2=C(c3ccccc3)C(=O)OC2)cc1	0.0082 µM (active)	inactive	inactive					inactive	inactive	inactive		
CN(c1nccc(=O)[nH]1)C1CCN(c2nc3ccccc3n2Cc2ccc(F)cc2)CC1		inactive	inactive				inactive	inactive	inactive	inactive		
C=C(C)C(=O)OCC(CC)(COC(=O)C(=C)C)COC(=O)C(=C)C	13 µM (active)	inactive		15.5 µM (active)	5.25 µM (active)	32.3 µM (active)						10.1 µM (active)
C=C(C)[C@H]1CC=C(C)C(=O)C1		inactive	inactive				inactive	inactive	inactive	inactive		
CC(=O)c1c(C)c([N+](=O)[O-])c(C(C)(C)C)c([N+](=O)[O-])c1C		inactive	inactive				inactive	inactive	inactive	inactive		
COc1ccc(OC)c(N=Nc2c(O)ccc3ccccc23)c1			inactive	6.83 µM (active)	10.3 µM (active)	3.12 µM (active)	inactive				0.0788 µM (active)	
CC(C)(C)CC(C)(C)c1ccc(OCCOCC[N+](C)(C)Cc2ccccc2)cc1	5 µM (active)		inactive	7.98 µM (active)		5 µM (active)			inactive		5 µM (active)	
Clc1cc(Cl)c(-c2c(Cl)c(Cl)cc(Cl)c2Cl)cc1Cl	4.46 µM (active)		inactive	11.6 µM (active)	2.61 µM (active)					inactive	7.14 µM (active)	
CC(=O)Nc1ccc(C(=O)CCl)cc1	13.7 µM (active)		inactive	29.3 µM (active)		34.5 µM (active)			inactive		29.6 µM (active)	
CC1(C)C2=CCCC(C)(C)[C@]23CC[C@H]1C3	35.3 µM (active)	inactive	inactive	30.9 µM (active)	31.2 µM (active)					inactive		
CCN(CC)C(=O)N(CC)CC		inactive	inactive				inactive	inactive	inactive	inactive		
COc1ccc(CCN2CCC(Nc3nc4ccccc4n3Cc3ccc(F)cc3)CC2)cc1			inactive	7.48 µM (active)	3.79 µM (active)		inactive			inactive	7.38 µM (active)	
CC=Cc1ccc(OCC)c(O)c1		inactive	inactive				inactive	inactive	inactive	inactive		
Cc1cc(CCC(=O)OCCOCCOCCOC(=O)CCc2cc(C)c(O)c(C(C)(C)C)c2)cc(C(C)(C)C)c1O		inactive	inactive				inactive	inactive	inactive	inactive		
O=C1c2ccccc2C(=O)c2c(O)ccc(O)c21		inactive	inactive		3.25 µM (active)		inactive	inactive		inactive		
CCCCCC(C=O)=Cc1ccccc1		inactive	inactive		28.4 µM (active)		inactive	inactive		inactive		
